Screening data: PubChem BioAssay, several laboratories
CYP2C19 act: human CYP2C19 activators, primary screen, biochemical, luminescence | Cytochrome P450 2C19 (Homo sapiens), P33261 | recombinant CYP2C19, luciferin-H EGE luminescence; stronger effect = higher value; 0 = fully inhibited enzyme, 1 = untreated enzyme | activation factor at 5 µM | 96,000 tested, under 10 active;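 active = activation factor of at least 2 at 5 µM in the primary screen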;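 note: 0 = wells with 2.5 mM tranylcypromine and 1 = vehicle-only wells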
CYP2C9 activ: human CYP2C9 activators, primary screen, biochemical, luminescence; activation factor at 5 µM; 96,000 tested, 1.4% active; recombinant CYP2C9, luciferin-H conversion; stronger effect = higher value; factor 1 = untreated enzyme, 0 = blocked; AID 1024, 2008;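 active = activation factor of 2 or more for CYP2C9 at a 5 µM dose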;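 note: 0 = sulfaphenazole-blocked wells and 1 = vehicle-only wells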
Target sequence (P11712 whole entry, looked up): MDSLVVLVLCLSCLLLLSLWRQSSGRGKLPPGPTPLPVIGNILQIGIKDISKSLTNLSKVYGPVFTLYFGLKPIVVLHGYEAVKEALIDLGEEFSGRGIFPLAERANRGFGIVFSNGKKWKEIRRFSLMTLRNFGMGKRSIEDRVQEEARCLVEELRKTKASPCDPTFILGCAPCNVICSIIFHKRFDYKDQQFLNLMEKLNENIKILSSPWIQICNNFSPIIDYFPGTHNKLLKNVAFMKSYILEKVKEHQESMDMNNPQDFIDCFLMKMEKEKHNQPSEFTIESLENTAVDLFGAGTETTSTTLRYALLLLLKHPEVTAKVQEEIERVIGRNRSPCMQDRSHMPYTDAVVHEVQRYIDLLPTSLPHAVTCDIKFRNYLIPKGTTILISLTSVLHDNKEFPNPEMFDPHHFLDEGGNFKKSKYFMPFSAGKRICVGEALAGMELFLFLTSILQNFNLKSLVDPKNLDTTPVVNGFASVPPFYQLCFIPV
CYP2C19 inhib: blockers of cytochrome P450 2C19 activity – biochemical, luminescence, ADME assay, primary screen; P33261; CYP2C19 Supersomes, luciferin-H EGE luminescence, 30 min; inhibition, % at 5 µM; 96,000 tested, 21% active;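 active = CYP2C19 inhibition above a set limit at 5 µM in the primary screen, cut at about 50% in these data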;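 note: plate controls were negative control wells for no effect and 2.5 mM tranylcypromine positive control for full effect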
PostGolgi ctrl: growth inhibition of yeast control strain, primary screen, counter-screen for post-Golgi transport modulator project; efflux-deficient yeast background strain, growth absorbance A615, 16 h; inhibition, % at 10 µM; 98,000 tested, 5% active
CYP2C9 inh: blockers of cytochrome P450 2C9 activity – biochemical, luminescence, ADME assay, primary screen; 96,000 tested, 20% active; inhibition, % at 5 µM; P11712; CYP2C9 Supersomes, luciferin-H conversion;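 active = blocking of liver enzyme CYP2C9 beyond about 50% at 5 µM, limit read from the data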
PostGolgi yeast: phenotypic screen on post-Golgi transport, primary screen. post-Golgi transport phenotypic cell assay. inhibition, % at 10 µM. 98,000 tested, 0.9% active. AID 739, 2007;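 note: yeast cells grown in 1536-well plates; yeast grown about 18 h at 30C before absorbance read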
Starred values were filed as active, the others as inactive. Hits are enriched below; roughly 32% of the tested compounds scored in any of these assays. Cut-off read from the data, not from the text of the source, unless noted: active = inhibition above about 30%; inactive = the rest.

`O=S(=O)(c1ccc2c(c1)OCO2)N1CCN(c2nnnn2-c2ccccc2)CC1` gave CYP2C19 act 0.7, CYP2C9 activ 0.7, CYP2C19 inhib 29.1, PostGolgi ctrl 5.1, CYP2C9 inh 29.0 and PostGolgi yeast 6.8.
`COc1ccc2nc(SCC(=O)/C(C#N)=C(\C)N)[nH]c2c1` gave CYP2C19 act 0.7, CYP2C9 activ 0.8, CYP2C19 inhib 33.3, PostGolgi ctrl 8.2, CYP2C9 inh 15.0 and PostGolgi yeast -1.2.
For O=C1CC(N2CCN(c3nc4ccccc4s3)CC2)C(=O)N1Cc1cccs1 (configuration not stated) the results were CYP2C19 act 0.5, CYP2C9 activ 0.3, CYP2C19 inhib 47.6, PostGolgi ctrl 101.8*, CYP2C9 inh 68.9* and PostGolgi yeast 92.5*.
`CCn1cc(Br)c(C(=O)N2CCN(c3ccccc3)CC2)n1` gave CYP2C19 act 0.2, CYP2C9 activ 2.1*, CYP2C19 inhib 84.6*, PostGolgi ctrl 20.8, CYP2C9 inh -112.1 and PostGolgi yeast -6.5.
For Cc1[nH]c2ccccc2c1C(=O)COC(=O)C1CC(=O)N(Cc2ccccc2)C1 (configuration not stated) the results were CYP2C19 act 0.2, CYP2C9 activ 0.3, CYP2C19 inhib 77.6*, PostGolgi ctrl 7.8, CYP2C9 inh 67.3* and PostGolgi yeast -1.6.
COc1ccc(CCNC(=O)c2cc(-c3cc(C)ccc3O)n[nH]2)cc1OC was read as CYP2C19 act 0.6, CYP2C9 activ 0.2, CYP2C19 inhib 35.7, PostGolgi ctrl 8.6, CYP2C9 inh 79.7* and PostGolgi yeast -12.7.
CC(C)c1nc(N2CCN(C(=O)c3ccco3)CC2)c2c3c(sc2n1)CCCC3 was read as CYP2C19 act 0.6, CYP2C9 activ 0.4, CYP2C19 inhib 38.1, PostGolgi ctrl 17.6, CYP2C9 inh 58.5* and PostGolgi yeast 3.9.
For O=C(NC1CCCCCCC1)C1CCC(CNc2c(N3CCCC3)c(=O)c2=O)CC1 (configuration not stated) the results were CYP2C19 act 1, CYP2C9 activ 1, CYP2C19 inhib -0.9, PostGolgi ctrl -0.4, CYP2C9 inh 4.0 and PostGolgi yeast -1.5.
COc1ccc(-c2nnn(CC(=O)c3ccccc3)n2)cc1OC was read as CYP2C19 act 0.4, CYP2C9 activ 1.6, CYP2C19 inhib 59.3*, PostGolgi ctrl 7.8, CYP2C9 inh -61.4 and PostGolgi yeast 2.2.
For CC(C)(C)c1nc2scc(-c3cccs3)c2c(=O)o1 the results were CYP2C19 act 1, CYP2C9 activ 0.9, CYP2C19 inhib 2.6, PostGolgi ctrl -1.8, CYP2C9 inh 12.0 and PostGolgi yeast 0.3.
COc1cccc(CN(C)CC(=O)NC(=O)NCc2ccco2)c1 was read as CYP2C19 act 0.4, CYP2C9 activ 0.7, CYP2C19 inhib 58.1*, PostGolgi ctrl 7.7, CYP2C9 inh 28.9 and PostGolgi yeast -1.2.
`COCCOC(=O)c1c(C)oc2ccc(OC(=O)c3c(OC)cccc3OC)cc12` gave CYP2C19 act 0.1, CYP2C9 activ 0, CYP2C19 inhib 92.7*, PostGolgi ctrl 19.7, CYP2C9 inh 95.8* and PostGolgi yeast -9.3.
Screening Cc1cc(C)n2ncnc2n1 returned CYP2C19 act 1.1, CYP2C9 activ 1.2, CYP2C19 inhib -10.3, PostGolgi ctrl 14.2, CYP2C9 inh -19.0 and PostGolgi yeast 2.2.
`NC(=O)C1CCC(NC(=O)OCc2ccccc2)CC1` (configuration not stated) gave CYP2C19 act 1.1, CYP2C9 activ 1.1, CYP2C19 inhib -5.4, PostGolgi ctrl 4.2, CYP2C9 inh -10.1 and PostGolgi yeast -0.2.
For COc1ccc(OC)c(-n2c(=S)[nH]c3cc(C(=O)NCCCN4CCCC4=O)ccc3c2=O)c1 the results were CYP2C19 act 1, CYP2C9 activ 0.9, CYP2C19 inhib -1.0, PostGolgi ctrl 0.3, CYP2C9 inh 10.2 and PostGolgi yeast 6.8.
Screening Cc1ccc(C2CC(c3cccs3)n3nc(N)nc3N2)cc1 (configuration not stated) returned CYP2C19 act 0.5, CYP2C9 activ 0.8, CYP2C19 inhib 50.8*, PostGolgi ctrl 4.1, CYP2C9 inh 21.2 and PostGolgi yeast -3.3.
Screening Cc1noc(NS(=O)(=O)c2ccc(NC(=O)CSc3nc4ccccc4[nH]3)cc2)c1C returned CYP2C19 act 1.1, CYP2C9 activ 0.7, CYP2C19 inhib -10.6, PostGolgi ctrl 37.0*, CYP2C9 inh 25.3 and PostGolgi yeast -2.1.
For COc1ccc(C2=Nn3c(nnc3-c3ccccc3OC)SC2)cc1OC the results were CYP2C19 act 0.4, CYP2C9 activ 0.5, CYP2C19 inhib 64.6*, PostGolgi ctrl 19.2, CYP2C9 inh 53.3* and PostGolgi yeast 21.6.
O=C(c1cccs1)c1cn(CC(=O)N2CCc3ccccc3C2)c2ccccc12 was read as CYP2C19 act 0.2, CYP2C9 activ 0.1, CYP2C19 inhib 83.5*, PostGolgi ctrl 25.6, CYP2C9 inh 91.3* and PostGolgi yeast -4.7.
`Cc1ccccc1-n1c(SCc2ccccn2)nc2n[nH]c(C)c2c1=N` gave CYP2C19 act 1, CYP2C9 activ 0.9, CYP2C19 inhib -0.7, PostGolgi ctrl 21.4, CYP2C9 inh 10.8 and PostGolgi yeast -3.5.
`O=C(NNC1=C(C(=O)C(F)(F)F)CCC1)c1cccc(Cl)c1` gave CYP2C19 act 0.7, CYP2C9 activ 0.1, CYP2C19 inhib 25.8, PostGolgi ctrl 7.0, CYP2C9 inh 91.1* and PostGolgi yeast 2.9.
`N#CCSc1nc2ccccc2c(=O)n1CCC(=O)NCCc1ccccc1` gave CYP2C19 act 0.9, CYP2C9 activ 0.9, CYP2C19 inhib 14.2, PostGolgi ctrl 6.4, CYP2C9 inh 8.9 and PostGolgi yeast -7.7.
`CCCCCOC(=O)c1ccc(NC(=O)c2ccco2)cc1` gave CYP2C19 act 0.2, CYP2C9 activ 0.1, CYP2C19 inhib 79.5*, PostGolgi ctrl 9.4, CYP2C9 inh 93.6* and PostGolgi yeast -9.6.
`Cc1nc2ccc3[nH]snc3c2n1` gave CYP2C19 act 1, CYP2C9 activ 0.8, CYP2C19 inhib 1.4, PostGolgi ctrl 8.1, CYP2C9 inh 16.3 and PostGolgi yeast 9.7.
Screening O=C1C(C23CC4CC(CC(C4)C2)C3)C(=O)N(c2ccccc2)N1c1ccccc1 returned PostGolgi ctrl 3.2 and PostGolgi yeast -0.5.
N#Cc1c(NC(=O)CSc2ncn[nH]2)sc2c1CCCC2 was read as CYP2C19 act 0.6, CYP2C9 activ 0.2, CYP2C19 inhib 37.6, PostGolgi ctrl 9.3, CYP2C9 inh 78.7* and PostGolgi yeast -4.3.
